# Records with an inconclusive call do not appear. Calls of active or inactive are those of the source. Rule for the calls, unless noted: active = hit-call score of the fitted dose curve at least 0.9, where 1 is the maximum; inactive = score below 0.9.
# Assays:
# [1] = read-out: Interleukin 6 (IL6), IL6 (gene 3569); experiment: BSK_BT_xIL6: BioMAP Diversity Plus: BT Assay for Interleukin 6 (IL6) Biomarker Activity (AID 2284228); conditions: primary human B cells with PBMC
# Procedure, shortened: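 B cells and peripheral blood mononuclear cells (human primary co-culture) were dosed with chemical, and after 24 h IL-6 released into the medium was measured by Luminex xMAP. Responses were analysed as gain of signal over DMSO control.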
# [2] = read-out: Interleukin 17A (IL17A), IL17A (gene 3605); experiment: BSK_BT_xIL17A: BioMAP Diversity Plus: BT Assay for Interleukin 17A (IL17A) Biomarker Activity (AID 2284229); conditions: primary human B cells with PBMC
# Procedure, shortened: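 Secreted IL-17A was the measured endpoint, read by Luminex xMAP multiplex in supernatants of a human B cell/PBMC co-culture harvested 24 h after chemical dosing. Signal increase relative to DMSO defined activity.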
# [3] = read-out: Tumor necrosis factor (Homo sapiens) (UniProt P01375); experiment: BSK_BT_xTNFa: BioMAP Diversity Plus: BT Assay for Tumor necrosis factor alpha (TNF-alpha) Biomarker Activity (AID 2284230); conditions: primary human B cells with PBMC
# Procedure, shortened: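 Read-out: Luminex xMAP quantitation of secreted TNF-alpha from a B cell/PBMC co-culture 24 h after compound addition. Signal analysed relative to DMSO vehicle, positive fitting direction.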
# [4] = read-out: Vascular cell adhesion molecule 1 (VCAM1), VCAM1 (gene 7412); experiment: BSK_MyoF_VCAM1: BioMAP Diversity Plus: MyoF Assay for Vascular cell adhesion molecule 1 (VCAM1) Biomarker Activity (AID 2284231); conditions: primary human lung fibroblasts
# Procedure, shortened: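 ELISA read-out of VCAM-1 on human lung fibroblasts 24 h after chemical treatment, with positive-direction curve fitting relative to DMSO controls. Parallel cultures were stained with sulforhodamine B for total protein to flag overt cytotoxicity.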
# [5] = read-out: Collagen I, COL1A1 (gene 1277); experiment: BSK_MyoF_CollagenI: BioMAP Diversity Plus: MyoF Assay for Collagen I Biomarker Activity (AID 2284238); conditions: primary human lung fibroblasts
# Procedure, shortened: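 Lung fibroblasts (human primary) dosed, 24 h; Collagen I by ELISA; positive-direction fit vs DMSO control. Parallel SRB total-protein staining (0.1% SRB, 10% TCA fixation, 560 nm) flags overt cytotoxicity.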
# [6] = read-out: Collagen III, COL3A1 (gene 1281); experiment: BSK_MyoF_CollagenIII: BioMAP Diversity Plus: MyoF Assay for Collagen III Biomarker Activity (AID 2284239); conditions: primary human lung fibroblasts
# Procedure, shortened: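 ELISA read-out of collagen III from human lung fibroblasts after 24 h of chemical treatment. The DMSO control served as negative control and baseline, with values fitted in the positive direction.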
# [7] = UKN2_HCS_IMR90_cell_viability: Viability Assessment in the University of Konstanz (UKN) Leist Lab Neural Crest Cell Migration Assay in human induced IMR90 Pluripotent Stem Cells (UKN2) (AID 2284233);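 note: viability of neural crest cells differentiated from IMR90 iPSC measured by calcein-AM fluorescence imaging; cells exposed to compound for 24 h after a 24 h migration phase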
# Procedure, shortened: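 Neural crest cells derived from IMR90 iPSC migrate into a stopper-free zone for 24 h in EGF/FGF medium, then are exposed to compound for 24 h. Viability assessed by calcein-AM and Hoechst staining with high-content imaging, fitted bidirectionally versus DMSO.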
# [8] = CCTE_Mundy_HCI_Cortical_NOG_NeuronCount: CCTE's Neurite Outgrowth Assay in rat cortical cells for Neuron Count, Mundy Lab (AID 2284236; active = hit-call score of the fitted dose curve at least 0.9, where 1 is the maximum;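 note: neurons counted by imaging betaIII-tubulin and Hoechst stained cortical cells; cells exposed to compound for about 48 hours before fixation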)
# Procedure, shortened: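 Read-out: neuron number by high-content imaging of betaIII-tubulin (Alexa Fluor-488) and Hoechst-labelled rat primary cortical cells.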
# [9] = CCTE_Mundy_HCI_Cortical_NOG_BPCount: CCTE's Neurite Outgrowth Assay in rat cortical cells for Branch Point Count, Mundy Lab (AID 2284237);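 for AC50: branch points counted about two days after chemical exposure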
# Procedure, shortened: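 Measured 50.33 h after dosing, this morphology endpoint uses rat primary cortical cultures labelled for betaIII-tubulin. Branch points are quantified by high-content imaging, with DMSO as negative control and baseline.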
# [10] = UKN4_HCS_LUHMES_cell_viability: Viability Assessment in the University of Konstanz (UKN) Leist Lab Neurite Outgrowth Assay in human LUHMES cells (UKN4) (AID 2284232)
# Procedure, shortened: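 Human dopaminergic-model LUHMES neurons were exposed to chemicals for 24 h after a 2-day differentiation. Viability was scored by imaging Hoechst H-33342 staining, with activity fitted in both directions relative to DMSO controls.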
# Chain of Tumor necrosis factor (Homo sapiens) (P01375 whole entry, looked up): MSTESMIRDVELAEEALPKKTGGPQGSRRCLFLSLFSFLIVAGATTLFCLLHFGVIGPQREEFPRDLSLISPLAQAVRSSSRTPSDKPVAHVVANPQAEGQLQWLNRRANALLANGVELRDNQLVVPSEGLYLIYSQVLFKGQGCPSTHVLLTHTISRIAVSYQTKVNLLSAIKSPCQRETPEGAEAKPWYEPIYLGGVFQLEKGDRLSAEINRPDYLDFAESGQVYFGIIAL
compound,measurement,setting,value
C#CCOC(=O)/C=C(C)/C=C/CC(C)CCCC(C)C (stereo unspecified),outcome,[1],inactive
same,outcome,[2],inactive
same,outcome,[3],inactive
same,AC50,[4],20 µM (active)
same,outcome,[5],inactive
same,outcome,[6],inactive
O=c1oc2ccccc2c(O)c1C(CC(O)c1ccc(-c2ccc(Br)cc2)cc1)c1ccccc1 (stereo unspecified),outcome,[1],inactive
same,outcome,[2],inactive
same,outcome,[3],inactive
same,AC50,[4],6.21 µM (active)
same,AC50,[5],1.94 µM (active)
same,AC50,[6],2.53 µM (active)
CCOCn1c(-c2ccc(Cl)cc2)c(C#N)c(Br)c1C(F)(F)F,AC50,[7],15.1 µM (active)
same,AC50,[8],58 µM (active)
same,AC50,[9],18.6 µM (active)
Oc1cccc(-c2ccccc2)c1,outcome,[1],inactive
same,outcome,[2],inactive
same,outcome,[3],inactive
same,AC50,[4],32.3 µM (active)
same,AC50,[5],20 µM (active)
same,AC50,[6],31.3 µM (active)
NC(=O)c1ccc(N)nc1,outcome,[8],inactive
same,AC50,[9],11.4 µM (active)
N#CCCC(Br)(C#N)CBr (stereo unspecified),AC50,[1],9.34 µM (active)
same,AC50,[2],7.96 µM (active)
same,AC50,[3],11.1 µM (active)
same,AC50,[4],13.9 µM (active)
same,AC50,[5],25.7 µM (active)
same,AC50,[6],24.8 µM (active)
NC(=O)CCl,outcome,[1],inactive
same,outcome,[2],inactive
same,outcome,[3],inactive
same,outcome,[4],inactive
same,outcome,[5],inactive
same,outcome,[6],inactive
CCC(C)(C#N)N=NC(C)(C#N)CC (stereo unspecified),outcome,[1],inactive
same,outcome,[2],inactive
same,outcome,[3],inactive
same,outcome,[4],inactive
same,outcome,[5],inactive
same,outcome,[6],inactive
O=[N+]([O-])c1ccc(Nc2ccccc2)cc1,outcome,[1],inactive
same,outcome,[2],inactive
same,outcome,[3],inactive
same,outcome,[4],inactive
same,outcome,[5],inactive
same,outcome,[6],inactive
Cc1ccc2nc3sc(=O)sc3nc2c1,outcome,[1],inactive
same,outcome,[2],inactive
same,outcome,[3],inactive
same,AC50,[4],7.88 µM (active)
same,outcome,[5],inactive
same,outcome,[6],inactive
CC(C)(COCC1CO1)COCC1CO1 (stereo unspecified),outcome,[1],inactive
same,outcome,[2],inactive
same,outcome,[3],inactive
same,outcome,[4],inactive
same,outcome,[5],inactive
same,outcome,[6],inactive
CS(=O)(=O)c1ccc(C(=O)C2C(=O)CCCC2=O)c(Cl)c1COCC(F)(F)F,outcome,[8],inactive
same,outcome,[9],inactive
Cc1c([N+](=O)[O-])c(C)c([N+](=O)[O-])c(C(C)(C)C)c1[N+](=O)[O-],outcome,[1],inactive
same,outcome,[2],inactive
same,outcome,[3],inactive
same,AC50,[4],20 µM (active)
same,AC50,[5],32.1 µM (active)
same,outcome,[6],inactive
CC(C)(C)c1cc([N+](=O)[O-])cc(C(C)(C)C)c1O,outcome,[1],inactive
same,AC50,[2],13.4 µM (active)
same,AC50,[3],14.8 µM (active)
same,outcome,[4],inactive
same,outcome,[5],inactive
same,AC50,[6],0.0556 µM (active)
CCOP(=O)(OCC)SCCSCC,outcome,[1],inactive
same,outcome,[2],inactive
same,outcome,[3],inactive
same,outcome,[4],inactive
same,outcome,[5],inactive
same,outcome,[6],inactive
CC(C)[C@@H](Nc1ccc(C(F)(F)F)cc1Cl)C(=O)OC(C#N)c1cccc(Oc2ccccc2)c1 (stereo partly specified),outcome,[9],inactive
O=S1OC[C@@H]2[C@H](CO1)[C@]1(Cl)C(Cl)=C(Cl)[C@@]2(Cl)C1(Cl)Cl (stereo partly specified),AC50,[10],27 µM (active)
same,outcome,[7],inactive
CC(C=O)Cc1ccc2c(c1)OCO2 (stereo unspecified),outcome,[1],inactive
same,outcome,[2],inactive
same,outcome,[3],inactive
same,outcome,[4],inactive
same,outcome,[5],inactive
same,outcome,[6],inactive
CCN(CC)C(=O)C(Cl)=C(C)OP(=O)(OC)OC,outcome,[1],inactive
same,outcome,[2],inactive
same,outcome,[3],inactive
same,outcome,[4],inactive
same,outcome,[5],inactive
same,AC50,[6],0.016 µM (active)
COCC(=O)N(c1c(C)cccc1C)[C@H](C)C(=O)OC,outcome,[1],inactive
same,outcome,[2],inactive
same,outcome,[3],inactive
same,outcome,[4],inactive
same,outcome,[5],inactive
same,outcome,[6],inactive
Cc1cc(C(F)(C(F)(F)F)C(F)(F)F)ccc1NC(=O)c1cccc(I)c1C(=O)NC(C)(C)CS(C)(=O)=O,outcome,[10],inactive
same,outcome,[8],inactive
same,outcome,[9],inactive
O=C1C=CC(=O)c2ccccc21,AC50,[1],0.499 µM (active)
same,AC50,[2],0.482 µM (active)
same,AC50,[3],0.812 µM (active)
same,AC50,[4],3.72 µM (active)
same,AC50,[5],4.3 µM (active)
same,AC50,[6],4.13 µM (active)
CCOP(=O)(OCC)OC(=CCl)c1ccc(Cl)cc1Cl,AC50,[1],10.4 µM (active)
same,outcome,[2],inactive
same,outcome,[3],inactive
same,AC50,[4],31.2 µM (active)
same,AC50,[5],35.8 µM (active)
same,AC50,[6],30.7 µM (active)
CNC(=O)CSP(=O)(OC)OC,outcome,[10],inactive
same,outcome,[7],inactive
same,outcome,[8],inactive
same,outcome,[9],inactive
Cc1cc(Cl)ccc1OC(C)C(=O)O (stereo unspecified),outcome,[1],inactive
same,outcome,[2],inactive
same,outcome,[3],inactive
same,outcome,[4],inactive
same,outcome,[5],inactive
same,outcome,[6],inactive
CCCCN(CCCC)C(=S)[S-].CCCCN(CCCC)C(=S)[S-].[Ni+2],outcome,[1],inactive
same,outcome,[2],inactive
same,outcome,[3],inactive
same,outcome,[4],inactive
same,outcome,[5],inactive
same,outcome,[6],inactive
O=C(CCl)NCO,outcome,[1],inactive
same,outcome,[2],inactive
same,outcome,[3],inactive
same,outcome,[4],inactive
same,outcome,[5],inactive
same,outcome,[6],inactive
O=C(O)COc1cc(Cl)c(Cl)cc1Cl,outcome,[1],inactive
same,outcome,[2],inactive
same,outcome,[3],inactive
same,outcome,[4],inactive
same,outcome,[5],inactive
same,outcome,[6],inactive
Oc1ccc(Cc2ccc(O)cc2)cc1,outcome,[1],inactive
same,outcome,[2],inactive
same,outcome,[3],inactive
same,outcome,[4],inactive
same,outcome,[5],inactive
same,outcome,[6],inactive
CCOP(=S)(OCC)OP(=S)(OCC)OCC,outcome,[1],inactive
same,outcome,[2],inactive
same,outcome,[3],inactive
same,outcome,[4],inactive
same,outcome,[5],inactive
same,outcome,[6],inactive
CCOC(=O)C(SP(=S)(OC)OC)c1ccccc1 (stereo unspecified),outcome,[1],inactive
same,outcome,[2],inactive
same,outcome,[3],inactive
same,outcome,[4],inactive
same,outcome,[5],inactive
same,outcome,[6],inactive
